Shown are actives, neighbours in structure and some others; about 1.1% of the full set was active somewhere.
MazEF act: activators of E. coli MazEF toxin-antitoxin RNase; P0AE70; FAM/BHQ RNA-DNA oligo cleavage fluorescence, 5 h; activation, % at 20 µM; 350,000 tested, 0.32% active; AID 504720; in the data active = activation above about 50%
Target sequence (P0AE70 whole entry, looked up): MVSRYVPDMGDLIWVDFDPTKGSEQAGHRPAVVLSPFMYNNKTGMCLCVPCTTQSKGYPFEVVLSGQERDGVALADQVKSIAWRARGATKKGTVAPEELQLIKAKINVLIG
BJeLR lethal: kills HRASV12-expressing BJeLR cells. BJeLR (HRASV12) viability, CellTiter-Glo ATP luminescence, 48 h. inhibition, % (no concentration beside the values). 300,000 tested, 0.17% active. AID 1554; in the data active = inhibition above about 50%
PrPC surface inh: reduces human prion protein on the cell surface; cell surface PrPC, TR-FRET read-out; inhibition, % at 13.8 µM; 370,000 tested, 0.43% active; in the data active = inhibition above about 24%
PrP UTR inh: suppresses PrP 5' UTR mRNA reporter expression. cell-based PrP 5' UTR mRNA reporter, plate reader. inhibition, % (no concentration beside the values). 340,000 tested, 0.35% active. AID 488862; in the data active = inhibition above about 52%
Hits are given with their value; 0 = inactive; - = no result shown; + = active, no number.

SMILES | MazEF act | BJeLR lethal | PrPC surface inh | PrP UTR inh
FC(F)(F)c1nnc2c(Sc3ccccc3)nc3ccc(Cl)cc3n12 | 0 | 61.5 | 0 | 0
CCCCCCn1c(=O)[nH]c2nc3cc(N)ccc3nc2c1=O | 364.0 | 0 | 0 | -
COc1cc(OC)c(N(C)S(=O)(=O)c2cccc(C(=O)Nc3nccs3)c2)cc1Cl | 0 | - | 0 | 0
CC(C)c1nc2sc3c(=O)[nH]cnc3c2c2c1CCCC2 | 68 | 0 | 0 | 0
CCCn1c(C)cc(C(=O)COc2ccc(C)nc2[N+](=O)[O-])c1C | 0 | 0 | 0 | 0
CC(=O)Nc1ccc(S(=O)(=O)NCc2ccc3[nH]c(C)cc3c2)cc1 | 0 | 0 | 0 | 0
Cc1ccc(C#N)c(SCc2cccc(Br)c2)n1 | 0 | 0 | 0 | 0
Cc1ccccc1C(=O)N1CCN(C(=O)C(=O)c2cccc(C(F)(F)F)c2)CC1 | - | - | 0 | -
Cc1ccc(-n2c(SCC(=O)Nc3ccc(Oc4ccccc4)cc3)nnc2-c2cccc(C)c2)cc1 | - | - | 0 | -
CCC(C)NC(=O)c1cccc(OCc2c(C)noc2C)c1 (stereo not drawn) | 0 | 0 | 0 | 0
CC(C)c1cc(=O)oc2c3c4c(cc12)CCCN4CCC3 | 88 | 0 | 0 | 0
COCc1cc(N2CCNC[C@H]2C)ccc1N1CCS(=O)(=O)CC1 | - | - | 0 | -
Cc1nnc(SCC(=O)Nc2nsc(-c3ccccc3)n2)s1 | 0 | 0 | 0 | 0
CCCC(=O)OC[C@H]1CN(C2CCCC2)S(=O)(=O)c2c(Oc3ccc(C(C)(C)C)cc3)cccc2O1 | - | - | 0 | -
CCC1CCCCN1CCCNC(=O)CC1Oc2ccccc2NC1=O (stereo not drawn) | 0 | 0 | 0 | 0
Cc1cccc(-n2c(/C=C/c3ccc([N+](=O)[O-])o3)nc3ccccc3c2=O)c1 | 90 | 0 | 0 | 0
NS(=O)(=O)c1ccc(CCNC(=O)CSc2ccc(Cl)cc2Cl)cc1 | 63 | 0 | 0 | 0
S=C(NCC1CCCCC1)OC1CCC12CCC(c1ccccc1)CC2 (stereo not drawn) | - | - | 0 | -
COc1cc2c(cc1OC)C1=CC(=O)C(=O)N1C(C)(C)C2 | 55 | 0 | 0 | 0
Cc1ccc2nc(N3C(=O)C(O)=C(C(=O)c4ccco4)C3c3cccs3)sc2c1 (stereo not drawn) | 110 | 0 | 0 | 0
O=C(O)CSc1nnc(-c2ccc3c(c2)OCO3)o1 | 0 | 0 | 0 | 0
CCN1C(=O)C(=Cc2cc(C)n(C3CC3)c2C)C(=O)N(CC)C1=S | 676.8 | 0 | 0 | 0
Cc1ccc(/C(O)=C2/C(=O)C(=O)N(c3ccccn3)C2c2ccc(F)cc2)cc1 (stereo not drawn) | 0 | 0 | 0 | 0
c1ccc2c(c1)OCc1nccn1-2 | - | - | 0 | -
CCOCCCNc1nc2c(C)cccn2c(=O)c1/C=C1\SC(=S)N(C(C)CC)C1=O (stereo not drawn) | 603 | 0 | 0 | 0
SMILES | MazEF act | BJeLR lethal | PrPC surface inh | PrP UTR inh
Cc1ccc(C2=C/C(=C/c3cccs3)C(=O)O2)cc1 | + | 0 | 0 | 0
COc1ccc(C(CNC(=O)C2CCN(S(=O)(=O)c3ccc(F)cc3)CC2)N(C)C)cc1 (stereo not drawn) | + | 0 | 0 | 0
CN1C2CCCC1CC(NC(=O)c1nn(C)c3ccccc13)C2 (stereo not drawn) | - | - | 0 | -
CCN(CC)S(=O)(=O)c1ccc(Cl)c(NC(=O)c2cc(Cl)ccc2Cl)c1 | 54.0 | 0 | 0 | 0
Cc1ccc(-c2nc3cc(N)ccc3o2)c(C)c1 | 0 | 0 | 0 | 0
Nc1c(C(=O)NCc2ccc3c(c2)OCO3)nnn1CC(=O)Nc1ccc(Br)cc1 | 90 | 0 | 0 | 0
O=C1CSC(=S)N1N=Cc1c(O)ccc2ccccc12 | 590.0 | - | 0 | 0
O=Nc1c(-c2c(O)[nH]c3cc(Br)ccc23)[nH]c2ccccc12 | 55 | 0 | 0 | 0
CC(C)c1ccc(NC(=O)Cn2nnc(C(=O)NCc3ccc4c(c3)OCO4)c2N)cc1 | 0 | 0 | 0 | 0
O=c1c(Cl)nc2cc(Cl)ccc2n1CCNc1ncc(C(F)(F)F)cc1Cl | 0 | 87.8 | - | 0
O=C(Nc1ccc(F)cc1)OCCN1C(=O)CCC12CCC(c1ccccc1)CC2 (stereo not drawn) | - | - | 0 | -
CN(C)Cc1c(C(=O)N/N=C/c2cccc(OCc3ccc(F)cc3)c2)nnn1-c1nonc1N | 99 | 0 | 0 | 0
NS(=O)(=O)c1ccc(CNS(=O)(=O)c2ccc3ccccc3c2)cc1 | 0 | 0 | 0 | 0
COC(=O)C[C@@H]1CC[C@H]2[C@@H](COc3ccc(NC(=O)Nc4cccc(F)c4)cc3C(=O)N2C)O1 | - | - | 0 | -
O=C(OCC#CCSc1nnc(-c2cccc3ccccc23)o1)c1ccncc1 | - | - | 0 | -
O=C1Nc2ccccc2/C1=C/c1cnc(-c2ccccc2)[nH]1 | 98.0 | 0 | 0 | 0
Cc1ccc2nc(-c3cccc(Br)c3)c(Cc3ccsc3)n2c1 | - | - | 0 | -
CCc1cccc(CC)c1NC(=O)C1SC(=Nc2ccccc2C)C(c2nc3ccccc3s2)=C1N (stereo not drawn) | 0 | 0 | 25 | 0
CCOc1ccc(/C=C/C(=O)Nc2ccc(OC)cc2[N+](=O)[O-])cc1 | 236.8 | 0 | 0 | 0
Cc1ccc(C#N)c(SCc2cc3c(cc2Cl)OCO3)n1 | 59 | 0 | 0 | 0
CCCN1C(=O)/C(=C/c2c(NCCCOCC)nc3c(C)cccn3c2=O)SC1=S | 295 | - | 0 | 0
Cc1ccc(C(=O)c2sc3nsc(C)c3c2N)cc1 | 61.7 | 0 | 0 | 0
Cc1nc(SCC(=O)c2cc3ccccc3oc2=O)c(C#N)c(-c2cccs2)c1C(=O)Nc1ccccc1 | 61.4 | 0 | 0 | 0
COc1ccc(C(=O)/C=C/C(=O)N(CC(=O)NC2CCCCC2)Cc2ccccc2OC)c(O)c1 | 0 | 51 | 0 | 0
CC(C)CN1C(=O)C[C@@]2(C(=O)N(C)c3ccc(NC(=O)C(C)(C)C)cc32)C1c1ccccc1 (stereo partly drawn) | - | - | 0 | -
SMILES | MazEF act | BJeLR lethal | PrPC surface inh | PrP UTR inh
CCOc1cccc2sc(N(CCCN(C)C)C(=O)c3ccc(S(=O)(=O)N4CCc5ccccc5C4)cc3)nc12 | 50 | 0 | 0 | 0
C[C@H](CO)N1C[C@H](C)[C@@H](CN(C)C(=O)Nc2ccccc2)OCc2cn(nn2)CCCC1=O | - | - | 0 | -
O=C(CCc1ccccc1)Nc1ccc(NC(=O)c2ccco2)cc1 | 0 | 0 | 0 | 0
O=C1C(NC(=O)N2c3ccccc3C=Cc3ccccc32)CCCCN1Cc1ccc(Cl)cc1 (stereo not drawn) | - | - | 0 | -
O=C(/C=C/c1ccccc1)NC(=O)c1ccccc1O | 0 | 0 | 0 | 0
CCCCCCCC[n+]1cccc2c3ccccc3ccc21 | 0 | 0 | 0 | 0
COc1ccc2c(c1)[C@@]1(OCCC=C[C@H]1C)C(=O)N2Cc1ccc(Br)cc1 | - | - | 0 | -

Source: PubChem
